According to PubChem BioAssay (Tox21):
Records with an inconclusive call do not appear. The source made the active and inactive calls. Unless noted, the call rests on the fitted dose curve; in most records, active means well fitted curve in the direction sought with a large enough effect in the repeat runs; inconclusive means weak or mixed curves; inactive means no such curve, though single readings can be large; an effect the other way counts as inactive or inconclusive.

Key:
[1] = qHTS assay to identify small molecule antagonists of the estrogen related receptor (ERR) signaling pathway - cell viability counter screen (AID 1224818); further: potency means the concentration at half of the fitted maximal effect;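 further: viability measured after 17.5 h of compound exposure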
How it was run: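 Cytotoxicity counter screen: fluorescence from CellTiter-Fluor, added after 17.5 h compound exposure at 37 C and read 30 min later. ERR cell line seeded at 2,000 cells/well, preincubated 6 h before dosing.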

[2] = qHTS assay to identify small molecule antagonists of the estrogen related receptor (ERR) signaling pathway (AID 1224819;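 further: luminescence from an ERR-driven luciferase reporter measured with One-Glo reagent; series mostly up to about 46 µM; nearly all actives have a fitted effect of over 50% in size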)
How it was run: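 LOPAC library screened for antagonism as reduced One-Glo luminescence in ERR reporter cells (2,000/well). Compounds were added after 6 h pre-incubation and left 18 h at 37C; reading followed a 30 min room-temperature reagent step.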

[3] = qHTS assay to identify small molecule agonists of the estrogen related receptor (ERR) signaling pathway (AID 1224820)
How it was run: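 Following a 6 h settling period, 2,000 ERR cells per well receive DMSO-dissolved compounds by pin tool and incubate 18 h at 37 C; agonist activity is scored from One-Glo luminescence read 30 min post-addition.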

[4] = system: estrogen-related receptor alpha (ERRalpha) with PGC-1alpha coactivator, human; experiment: qHTS assay to identify small molecule antagonists of the estrogen related receptor signaling pathway with the pleiotropic PPARgamma coactivator (PGC) (AID 1224821; calls by dose curve; further: nearly all actives have a fitted effect of over 50% in size; further: potency means the concentration at half of the fitted maximal effect)
How it was run: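 Screening used NTP's PGC/ERR cells, dosed via pin tool with compound in DMSO alongside positive and negative controls. After 18 h at 37 C, One-Glo reagent sat 30 min at room temperature before luminescence detection.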

[5] = qHTS assay to identify small molecule antagonists of the estrogen related receptor signaling pathway with the pleiotropic PPARgamma coactivator (PGC) cell viability counter screen (AID 1224822; further: potency means the concentration at half of the fitted maximal effect)
How it was run: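 Viability counter-screen read by fluorescence intensity after 30 min with CellTiter-Fluor at 37 C; PGC/ERR reporter cells were exposed to compounds for 17.5 h at 37 C following a 6 h preincubation.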

[6] = qHTS assay to identify small molecule agonists of the estrogen related receptor signaling pathway with the pleiotropic PPARgamma coactivator (PGC) (AID 1224823)
How it was run: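 In this quantitative high-throughput screen, an 18 h, 37 C treatment of PGC/ERR cells with compounds in DMSO preceded a One-Glo luminescence read taken after 30 min at room temperature.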

[7] = qHTS assay for small molecule agonists of the p53 signaling pathway (AID 651631; calls by dose curve; further: nearly all actives have a fitted effect of over 15% in size)
How it was run: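 Read-out is beta-lactamase FRET fluorescence measured 2 h after substrate addition at room temperature, in HCT-116 cells with a p53 response element-driven reporter exposed to compounds for 16 h at 37 °C.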

[8] = qHTS assay for small molecules that induce genotoxicity in human embryonic kidney cells expressing luciferase-tagged ATAD5 (AID 651632); further: nearly all actives have a fitted effect of over 15% in size
How it was run: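 A rise in luciferase signal from ATAD5-tagged HEK293T cells marks genetic stress. Cells were exposed to compounds for 16 hr at 37C, 5% CO2, then luciferase was quantified after a 30 min room-temperature incubation with Amplite.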

[9] = qHTS assay for small molecule agonists of the p53 signaling pathway - cell viability (AID 651633; calls by dose curve;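 further: p53RE-bla HCT reporter cells with a stable beta-lactamase p53 reporter; series mostly up to about 83 µM; nearly all actives have a fitted effect of over 30% in size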)
How it was run: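 p53RE-bla cells were treated with compound for 16 hours at 37 C. Cytotoxicity was then measured as CellTiter-Glo luminescence after 30 min at room temperature.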

[10] = qHTS assay for small molecules that induce genotoxicity in human embryonic kidney cells expressing luciferase-tagged ATAD5 - cell viability (AID 651634; calls by dose curve; further: nearly all actives have a fitted effect of over 25% in size)
How it was run: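 Cytotoxicity counter-readout: after 15.5 hr compound treatment at 37C, live-cell protease activity in ATAD5-luciferase HEK293T cells measured by CellTiter-Fluor fluorescence, 30 min development at 37C.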

[11] = qHTS assay for small molecule disruptors of the mitochondrial membrane potential - cell viability (AID 720634; calls by dose curve;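 further: human HepG2 liver cancer cells; series mostly up to about 83 µM; nearly all actives have a fitted effect of over 20% in size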)
How it was run: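 Cytotoxicity was quantified from ATP content by CellTiter-Glo luminescence in the same wells as the MMP dye read-out. HepG2 (2,000 cells/well) were plated overnight and exposed to compounds for 1 hr at 37 C.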

[12] = qHTS assay to test for compound auto fluorescence at 590 nm (red) in HepG2 cells (AID 720674)
How it was run: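 HepG2 cells, 2,000 per well in MEM with 10% FBS, attached overnight at 37 C, then got 23 nL compound or DMSO. After 1 hr at 37 C, 5% CO2, red fluorescence was read at 540/590 nm against Rose Bengal sodium as reference.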

[13] = qHTS assay to test for compound auto fluorescence at 535 nm (green) in HepG2 cells (AID 720675)
[14] = qHTS assay to test for compound auto fluorescence at 460 nm (blue) in HEK293 cells (AID 720678)
How it was run: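 HEK293, 2,000 cells/well, 10% dialyzed FBS; attach 4-5 hr 37C; pin compound or DMSO; o/n 37C/5% CO2; fluorescence 405/460 nm; triamterene-equivalent units.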

[15] = qHTS assay to test for compound auto fluorescence at 590 nm (red) in HEK293 cells (AID 720679)
How it was run: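 Intensity at 540nm excitation and 590nm emission is reported as Rose Bengal sodium-equivalent autofluorescence. Measurements followed overnight exposure (37C, 5% CO2) of HEK293 cells, 2,000 per well, to 23 nL compound.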

[16] = qHTS assay to test for compound auto fluorescence at 535 nm (green) in HEK293 cells (AID 720680)
[17] = qHTS assay to test for compound auto fluorescence at 460 nm (blue) in HEK293 cell free culture (AID 720681)
How it was run: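 Compounds were added to cell-free DMEM with 10% FBS and fluorescence read directly. The blue channel used 405 nm excitation and 460 nm emission, with triamterene as the reference fluorophore.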

[18] = qHTS assay to test for compound auto fluorescence at 535 nm (green) in HEK293 cell free culture (AID 720682)
How it was run: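 Fluorescein serves as the green reference fluorophore; each compound's intrinsic emission at 535 nm (excitation 485 nm) is reported as an equivalent amount of that dye, measured in serum-containing DMEM without cells.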

[19] = qHTS assay to test for compound auto fluorescence at 590 nm (red) in HEK293 cell free culture (AID 720683)
How it was run: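 Cell-free wells of DMEM with 10% FBS received compound, and intrinsic fluorescence was read at excitation/emission 540/590 nm. Values expressed as equivalence to Rose Bengal sodium.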

[20] = qHTS assay to test for compound auto fluorescence at 460 nm (blue) in HepG2 cell free culture (AID 720685)
How it was run: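 Cell-free plates of MEM plus 10% FBS received 23 nL compound or DMSO vehicle; blue-channel (405/460 nm) intensity scored against triamterene as reference fluorophore.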

[21] = qHTS assay to test for compound auto fluorescence at 535 nm (green) in HepG2 cell free culture (AID 720686)
[22] = qHTS assay to test for compound auto fluorescence at 460 nm (blue) in HepG2 cells (AID 720687)
How it was run: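 HepG2 cells in MEM with 10% FBS, attached overnight at 37 C, were exposed to compound or DMSO for 1 hr at 37 C, 5% CO2. Blue fluorescence was read at 405/460 nm, with triamterene as reference fluorophore.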

[23] = biological target: Glucocorticoid receptor (Homo sapiens) (UniProt P04150); experiment: qHTS assay to identify small molecule agonists of the glucocorticoid receptor (GR) signaling pathway (AID 720691; active means well fitted activation curve with a large enough effect in the signal ratio in the repeat runs, not every such curve was filed as active; the % refers to the signal ratio)
How it was run: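 Agonist-mode qHTS in HeLa cells stably expressing a glucocorticoid-response-element beta-lactamase reporter. Fluorescence intensity read with FRET substrate (2 h, room temperature) after 18 h compound treatment at 37 C.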

[24] = qHTS assay to identify small molecule antagonists of the glucocorticoid receptor (GR) signaling pathway - cell viability counter screen (AID 720693); further: nearly all actives have a fitted effect of over 55% in size
[25] = qHTS assay for identifying genotoxic compounds that show differential cytotoxicity against isogenic chicken DT40 cell lines with known DNA damage response pathways - Rev3 mutant cell line (AID 743014); further: potency means the concentration at half of the fitted maximal effect; nearly all actives have a fitted effect of over 55% in size
[26] = qHTS assay to identify small molecule antagonists of the androgen receptor (AR) signaling pathway - cell viability counter screen (AID 743033; further: nearly all actives have a fitted effect of over 45% in size)
[27] = qHTS assay to identify small molecule antagonists of the androgen receptor (AR) signaling pathway using the MDA cell line - cell viability counter screen (AID 743041; further: nearly all actives have a fitted effect of over 45% in size)
How it was run: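 Cytotoxicity counter screen: MDA-kb2 AR-luc cells, compound + R1881, 16 h, 37C, 0% CO2; CellTiter-Fluor added at 15.5 h, fluorescence read after 30 min.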

[28] = system: thyroid hormone receptor (rat, GH3 cells); experiment: qHTS assay to identify small molecule agonists of the thyroid receptor (TR) signaling pathway (AID 743066; calls by dose curve)
[29] = biological target: Estrogen receptor (Homo sapiens) (UniProt P03372); experiment: qHTS assay to identify small molecule antagonists of the estrogen receptor alpha (ER-alpha) signaling pathway (AID 743069; active means well fitted curve in the direction sought with a large enough effect in the signal ratio in the repeat runs, not every such curve was filed as active; the % refers to the signal ratio)
How it was run: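 Beta-lactamase FRET fluorescence is read after 2 hr at room temperature with LiveBLAzer B/G substrate. Before that, ER-alpha-bla HEK293 cells sit 4 hr after plating, then receive compound plus 17beta-estradiol and incubate 18 hr at 37C.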

[30] = qHTS assay to identify small molecule antagonists of the estrogen receptor alpha (ER-alpha) signaling pathway - cell viability counter screen (AID 743074; calls by dose curve;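 further: HEK293 cells carrying ER-alpha-UAS-bla reporter stimulated with 17beta-estradiol; nearly all actives have a fitted effect of over 45% in size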)
[31] = biological target: Estrogen receptor (Homo sapiens) (UniProt P03372); experiment: qHTS assay to identify small molecule agonists of the estrogen receptor alpha (ER-alpha) signaling pathway (AID 743075; calls by dose curve;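 further: HEK293 GripTite cells with ER-alpha and UAS-driven beta-lactamase reporter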)
[32] = biological target: Estrogen receptor (Homo sapiens) (UniProt P03372); experiment: qHTS assay to identify small molecule agonists of the estrogen receptor alpha (ER-alpha) signaling pathway using the BG1 cell line (AID 743079); further: potency means the concentration at half of the fitted maximal effect; nearly all actives have a fitted effect of over 20% in size
[33] = qHTS assay to identify small molecule antagonists of the estrogen receptor alpha (ER-alpha) signaling pathway using the BG1 cell line (AID 743080; calls by dose curve;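 further: BG1 cells stimulated with 17beta-estradiol alongside compound; series mostly up to about 70 µM; nearly all actives have a fitted effect of over 25% in size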)
How it was run: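 BG1Luc4E2, endogenous ER-alpha, 4xERE-luc; 5 d charcoal-stripped FBS, phenol red free; 24 h plating; cpd + 17beta-estradiol 21.5 h, 37 C/5% CO2; CellTiter-Fluor viability 30 min, then ONE-Glo luciferase 30 min RT.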

[34] = qHTS assay to identify small molecule antagonists of the estrogen receptor alpha (ER-alpha) signaling pathway using the BG1 cell line - cell viability counter screen (AID 743081);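 further: compound given together with 17beta-estradiol as the ER stimulus; series mostly up to about 70 µM; nearly all actives have a fitted effect of over 45% in size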
Aromatase (Homo sapiens) = Aromatase (Homo sapiens) (UniProt P11511); experiment: qHTS assay to identify aromatase inhibitors (AID 743083); further: series mostly up to about 70 µM; nearly all actives have a fitted effect of over 55% in size
[35] = qHTS assay to identify aromatase inhibitors - cell viability counter screen (AID 743084);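 further: cells stimulated with testosterone during compound exposure; nearly all actives have a fitted effect of over 55% in size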
[36] = biological target: Aryl hydrocarbon receptor (Homo sapiens) (UniProt P35869); experiment: qHTS assay to identify small molecule that activate the aryl hydrocarbon receptor (AhR) signaling pathway (AID 743085);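 further: HG2L7.5c1 human HepG2 liver cells with stably integrated DRE-driven firefly reporter; series mostly up to about 70 µM; nearly all actives have a fitted effect of over 15% in size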
How it was run: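 Cell line HG2L7.5c1 (human hepatoma, 20× DRE-luc). Plated, 5 h 37C, compound/DMSO added, 24 h 37C. CellTiter-Fluor 30 min 37C → fluorescence; then ONE-Glo 30 min RT → luminescence.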

[37] = qHTS assay to identify small molecule that activate the aryl hydrocarbon receptor (AhR) signaling pathway - cell viability counter screen (AID 743086)
How it was run: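 HepG2-AhR-luc (HG2L7.5c1) cells, 4000/well, treated 24 h at 37 C with compound; viability measured as CellTiter-Fluor fluorescence after 30 min in the same wells as the luciferase read.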

[38] = qHTS assay to identify small molecule phospholipidosis (PLD) inducers (AID 1259344; active means well fitted curve in the direction sought with a large enough effect; an effect the other way counts as inactive or inconclusive)
How it was run: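 Read-out is LipidTOX Red fluorescence (ex 595/em 615) imaged in HepG2 cells after 24 h compound exposure at 37 C, with Hoechst nuclear counterstain (ex 352/em 461) allowing per-cell normalisation.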

Measured: Potency

Sequence of Estrogen receptor (Homo sapiens) (P03372 whole entry, looked up): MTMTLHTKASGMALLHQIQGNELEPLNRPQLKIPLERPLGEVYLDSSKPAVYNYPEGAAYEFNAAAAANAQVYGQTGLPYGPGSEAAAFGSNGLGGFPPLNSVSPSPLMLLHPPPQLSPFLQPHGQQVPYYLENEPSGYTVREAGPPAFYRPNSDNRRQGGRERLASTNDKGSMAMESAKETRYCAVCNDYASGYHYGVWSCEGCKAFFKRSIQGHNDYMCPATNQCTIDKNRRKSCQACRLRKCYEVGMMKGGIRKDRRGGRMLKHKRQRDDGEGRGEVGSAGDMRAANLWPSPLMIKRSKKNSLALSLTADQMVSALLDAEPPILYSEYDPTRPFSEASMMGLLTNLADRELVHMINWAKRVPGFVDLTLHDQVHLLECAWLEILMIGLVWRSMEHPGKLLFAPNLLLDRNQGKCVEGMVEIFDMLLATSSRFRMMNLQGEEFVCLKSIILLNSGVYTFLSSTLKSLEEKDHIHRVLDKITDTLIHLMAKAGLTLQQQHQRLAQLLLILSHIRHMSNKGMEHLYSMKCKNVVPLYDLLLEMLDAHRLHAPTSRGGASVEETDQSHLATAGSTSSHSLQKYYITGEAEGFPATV
Sequence of Aromatase (Homo sapiens) (P11511 whole entry, looked up): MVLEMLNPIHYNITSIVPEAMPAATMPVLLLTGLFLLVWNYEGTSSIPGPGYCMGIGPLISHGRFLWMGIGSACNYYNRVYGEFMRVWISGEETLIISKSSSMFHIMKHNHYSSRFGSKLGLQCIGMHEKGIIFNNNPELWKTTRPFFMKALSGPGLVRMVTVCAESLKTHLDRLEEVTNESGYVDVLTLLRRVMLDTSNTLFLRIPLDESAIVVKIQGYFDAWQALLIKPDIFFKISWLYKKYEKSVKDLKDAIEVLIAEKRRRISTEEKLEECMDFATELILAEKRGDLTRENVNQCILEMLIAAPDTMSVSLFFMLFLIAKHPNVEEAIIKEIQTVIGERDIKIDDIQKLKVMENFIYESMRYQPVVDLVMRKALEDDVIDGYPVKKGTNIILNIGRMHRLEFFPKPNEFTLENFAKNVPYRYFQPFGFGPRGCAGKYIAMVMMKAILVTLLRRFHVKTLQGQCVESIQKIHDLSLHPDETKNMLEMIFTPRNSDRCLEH
Sequence of Glucocorticoid receptor (Homo sapiens) (P04150 whole entry, looked up): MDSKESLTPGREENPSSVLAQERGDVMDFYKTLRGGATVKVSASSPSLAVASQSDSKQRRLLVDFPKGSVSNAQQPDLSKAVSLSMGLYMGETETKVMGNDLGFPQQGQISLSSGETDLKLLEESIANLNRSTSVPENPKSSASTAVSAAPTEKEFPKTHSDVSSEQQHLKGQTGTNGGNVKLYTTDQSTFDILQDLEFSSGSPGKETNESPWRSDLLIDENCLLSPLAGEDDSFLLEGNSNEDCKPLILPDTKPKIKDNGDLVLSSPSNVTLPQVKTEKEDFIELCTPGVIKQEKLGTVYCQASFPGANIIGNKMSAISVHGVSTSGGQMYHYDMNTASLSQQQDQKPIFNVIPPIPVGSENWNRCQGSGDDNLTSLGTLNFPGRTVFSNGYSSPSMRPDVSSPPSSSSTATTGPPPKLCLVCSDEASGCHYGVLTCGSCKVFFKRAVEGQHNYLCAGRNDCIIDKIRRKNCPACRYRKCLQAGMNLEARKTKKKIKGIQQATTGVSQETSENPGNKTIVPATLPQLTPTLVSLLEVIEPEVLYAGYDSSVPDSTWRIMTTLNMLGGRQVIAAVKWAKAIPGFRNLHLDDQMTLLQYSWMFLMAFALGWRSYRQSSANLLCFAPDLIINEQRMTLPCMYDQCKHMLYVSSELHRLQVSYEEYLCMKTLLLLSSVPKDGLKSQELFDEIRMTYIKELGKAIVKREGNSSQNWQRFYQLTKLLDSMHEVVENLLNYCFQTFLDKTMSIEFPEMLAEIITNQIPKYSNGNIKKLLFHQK
Sequence of Aryl hydrocarbon receptor (Homo sapiens) (P35869 whole entry, looked up): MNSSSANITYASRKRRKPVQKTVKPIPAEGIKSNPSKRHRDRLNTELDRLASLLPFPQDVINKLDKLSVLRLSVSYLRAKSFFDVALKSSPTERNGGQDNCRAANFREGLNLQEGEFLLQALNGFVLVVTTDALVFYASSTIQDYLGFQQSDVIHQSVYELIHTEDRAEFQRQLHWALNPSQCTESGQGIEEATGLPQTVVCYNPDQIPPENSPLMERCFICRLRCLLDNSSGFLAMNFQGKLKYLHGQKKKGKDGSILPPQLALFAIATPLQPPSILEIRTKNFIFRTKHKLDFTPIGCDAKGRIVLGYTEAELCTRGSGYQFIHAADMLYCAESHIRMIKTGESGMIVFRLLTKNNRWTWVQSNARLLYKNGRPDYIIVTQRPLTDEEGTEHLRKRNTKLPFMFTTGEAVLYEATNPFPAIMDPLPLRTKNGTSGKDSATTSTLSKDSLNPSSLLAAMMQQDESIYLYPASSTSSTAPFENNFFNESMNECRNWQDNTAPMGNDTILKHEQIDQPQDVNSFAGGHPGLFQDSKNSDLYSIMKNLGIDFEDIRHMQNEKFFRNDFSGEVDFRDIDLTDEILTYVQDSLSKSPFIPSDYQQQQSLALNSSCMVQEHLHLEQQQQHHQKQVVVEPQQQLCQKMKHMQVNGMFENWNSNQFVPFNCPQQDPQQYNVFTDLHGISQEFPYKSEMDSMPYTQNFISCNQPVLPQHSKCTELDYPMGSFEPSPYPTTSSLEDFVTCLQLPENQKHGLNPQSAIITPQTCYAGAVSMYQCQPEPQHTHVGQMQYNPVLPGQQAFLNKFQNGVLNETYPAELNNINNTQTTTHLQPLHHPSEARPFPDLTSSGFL

CC(Cc1ccc(OCC(=O)O)cc1)NCC(O)c1cccc(Cl)c1 (stereo not drawn)
inactive: [1] | [2] | [3] | [4] | [5] | [6]

CP(=O)(O)C1=CCNCC1
inactive: [1] | [2] | [3] | [4] | [6]

CC(N)Cc1c[nH]c2ccc(O)cc12 (stereo not drawn)
inactive: [1] | [3]

Cn1cnc(CCN)c1
inactive: [1] | [3] | [4] | [5]

COc1ccc2c(c[n+](C)c3c4cc5c(cc4ccc23)OCO5)c1OC
active: [1] 18.1 µM | [4] 10.6 µM | [5] 5.11 µM
inactive: [3]

CCCN1CCc2cccc3c2[C@H]1Cc1ccc(O)c(O)c1-3
inactive: [1] | [2] | [3] | [6]

CC(C)NC(C)Cc1ccc(I)cc1 (stereo not drawn)
active: [25] 1.68 µM | [32] 21.1 µM
not listed: [3]
inactive: all other assays above
